An excerpt weighted towards active compounds, which were near 12% of everything screened.
PI5P4Ka inh = PI5P4K alpha (human) kinase inhibition | P48426 | PI5P4Kalpha enzyme, ADP-Glo luminescence, 60 min; hits give low values | max response, % | actives 1.2% (n = 330,000); active = max response of -50% or lower; inconclusive = between -30% and -50%; inactive = -30% or higher; also: value at the top dose of about 77 µM; % is scaled to controls: 0 for no effect and ±100 for the full control effect
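ADP-Glo luminescence end-point after a 60 min room-temperature kinase reaction. PI5P4Kalpha and substrate in HEPES pH 7.4 buffer with EGTA, 0.1% CHAPS and 5% DMSO; ATP at 5 microM final.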
JMJD2A Tudor inh = inhibitors of human JMJD2A Tudor domain. Potency, µM (titrated, usually from 114 µM), for inactives: at the highest dose activity change, negative = inhibition, actives largely listed as inhibitors. actives 4.4% (n = 390,000). AlphaScreen JMJD2A-Tudor / H3K4me3 peptide binding. AID 504339. O75164; also: potency is read from the fitted curve at half-maximal effect; % is scaled to controls: 0 for no effect and ±100 for the full control effect; nearly all actives have a fitted effect of over 50% in size
HP1b binding inh = blocks HP1-beta chromodomain binding to methylated histone tails; AlphaScreen HP1-beta / biotin-H3K9me3 peptide binding; Potency, µM (doses to about 114 µM), inactives show top-dose activity change, negative = inhibition, usual class: inhibitors; actives 0.56% (n = 390,000); AID 540317; also: potency is read from the fitted curve at half-maximal effect; nearly all actives have a fitted effect of over 70% in size
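Compound inhibition of the preformed complex between 50 nM HP1-beta and 50 nM biotinylated H3K9me3 peptide was read by AlphaScreen. Buffer was PBS pH 7.4 with 0.01% Tween-20. Incubations ran 30 min at room temperature, with 10 ug/mL donor/acceptor beads.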
PLK1 PBD inh = inhibitors of human PLK1 polo-box domain binding; P53350; Plk1 PBD binding of FITC phosphopeptide, fluorescence polarization; Potency, µM, inactives show max response, negative = inhibition, most hits filed as inhibitors; actives 2.8% (n = 360,000); AID 720504; also: potency is read from the fitted curve at half-maximal effect; series mostly up to about 57 µM; % is scaled to controls: 0 for no effect and ±100 for the full control effect; nearly all actives have a fitted effect of over 65% in size
BAZ2B inh = BAZ2B (human) inhibition; AlphaScreen BAZ2B-H3K14Ac peptide displacement; actives 4.4% (n = 360,000); Potency, µM (highest dose often 114 µM), for the others: top-dose activity change, negative = inhibition, hits mostly inhibitors; Q9UIF8; also: potency is read from the fitted curve at half-maximal effect; % is scaled to controls: 0 for no effect and ±100 for the full control effect; nearly all actives have a fitted effect of over 60% in size
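AlphaScreen displacement of biotin-H3(5-23)K14Ac peptide (50 nM final) from BAZ2B (50 nM final) in PBS pH 7.4, 0.01% Tween-20; complex preformed 30 min RT, then compounds (top 110 uM) 30 min RT, beads 20 min dark.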
G9a inh = blocks human histone lysine methyltransferase G9a; G9a H3K9 monomethylation, AlphaScreen, 2 h; Potency, µM (highest dose often 102 µM), inactives show at the top dose activity, negative = inhibition, most hits filed as inhibitors; actives 8.8% (n = 350,000); AID 504332; also: potency is read from the fitted curve at half-maximal effect; % is scaled to controls: 0 for no effect and ±100 for the full control effect; nearly all actives have a fitted effect of over 75% in size
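G9a (20 nM) was preincubated 15 min with compound, then reacted 2 h at room temperature with 500 nM biotin-H3K9 peptide and 20 µM SAM. Monomethyl-H3K9 detected by AlphaScreen using anti-H3K9me1 antibody.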
An asterisk follows results filed as active; ? = inconclusive; nt = not tested or not shown; [ ] = another dose, or the depositor's remark. Unless noted, calls follow the shape of the dose curve; as a rule, active = well fitted curve in the direction sought with a large enough effect; inconclusive = small, poorly fitted or top-dose-only effect, or another doubt; inactive = no such curve, though single readings can be large; an effect the other way counts as inactive or inconclusive.

SMILES | PI5P4Ka inh | JMJD2A Tudor inh | HP1b binding inh | PLK1 PBD inh | BAZ2B inh | G9a inh
Cn1c(SCc2ccc(Br)cc2)nc2c([nH]c3ccccc32)c1=O | nt | -7.4% | 10.9%[57 µM] | nt | 3.1% | -0.1%[59 µM]
C=CCn1c(CCSCc2ccccc2)n[nH]c1=S | 0.2 | 15.8µM* | 15.6% | -6.8% | -10.2% | 7.08µM*
Cc1ccc(/C=C2\SC(=S)N(C3CCS(=O)(=O)C3)C2=O)cc1 (stereo not drawn) | 1.3 | -6.1% | 15.8% | -19.7% | -11.2% | -5.8%[59 µM]
Cc1ccccc1NC(=O)COC(=O)CCc1nc2ccccc2c(=O)[nH]1 | -2.4 | -10.2% | 48.9% | -6.6% | -2.6% | 44.7µM*
Cc1ccc(S(=O)(=O)N2C(=O)C(c3ccccc3)SC2=Nc2ccccc2)cc1 (stereo not drawn) | -23.3 | -10.0% | ? | 9.47µM* | 2.9% | 7.94µM*
O=C(Nc1ccc(F)cc1)[C@H](Cc1ccccc1)N1Cc2ccccc2C1=O | nt | -18.9% | 18.7% | nt | -13.5% | -8.5%[59 µM]
CC(C)CCNC(=O)Cn1c(SCc2cccc(F)c2)nc2ccncc21 | nt | 6.9%[57.1 µM] | 17.3%[57 µM] | nt | nt | nt
COc1cc(C2C(=O)N(C3CCCCC3)CC(=O)N2C2CCCCC2)ccc1OC(C)C (stereo not drawn) | nt | -17.4% | -8.6% | nt | 3.6% | -2.4%[59 µM]
O=C(/C=C/c1ccc(Cl)cc1Cl)N1CCN(c2ccc([N+](=O)[O-])c(N3CCOCC3)c2)CC1 | -0.7 | -34.5% | 0.7% | -2.9% | ? | ?
O=[N+]([O-])c1cccnc1N1CCOCC1 | nt | -17.3% | 24.5% | -2.8% | -3.1% | nt
COc1cc(C(=O)Nc2sc3c(c2C#N)CCN(C(C)=O)C3)cc(OC)c1OC | -0.2 | -18.4% | 39.1% | -5.0% | -2.7% | -8.0%[59 µM]
COc1ccc2[nH]c(-c3ccc(C)cc3)cc(=O)c2c1 | -15.8 | -15.1% | 38.9% | 2.2% | 7.3% | 79.4µM*
Cc1nc2c(C(=O)N3CCOCC3)cnn2c(C)c1Cc1cccc(Cl)c1 | nt | nt | nt | nt | -22.3% | 50.1µM*
C=CCc1cc(Cl)ccc1OCCNCCN1CCOCC1 | 5.1 | 7.94µM* | ? | -11.7% | 31.6µM* | 10µM*
COc1cc(NC(=O)C2=C(N3CCOCC3)/C(=C\c3ccc(N(C)C)cc3)CCC2)cc(OC)c1OC | 13.3 | 28.2µM* | ? | -15.2% | 39.8µM* | ?
COCc1nnc(NC(=O)c2ccc(S(=O)(=O)N(C)c3ccccc3)cc2)o1 | -3.4 | 79.4µM* | 53.4% | -15.2% | ? | -10.0%[59 µM]
Cc1cc2nnc(SC3CCOC3=O)n2c2ccccc12 (stereo not drawn) | nt | 10µM* | 14.7% | -5.1% | 6.5% | 10µM*
N#Cc1ccccc1OCC(=O)NNC(=O)CCNC(=O)c1ccccc1 | 1.3 | -7.5% | 37.2% | -12.1% | nt | nt
O=C(O)c1cccc(N2C(=O)c3ccc(C(=O)c4cccc([N+](=O)[O-])c4)cc3C2=O)c1 | -0.1 | -14.0% | 34.8% | -5.1% | -17.6% | 56.2µM*
CCOc1ccc(C(=O)NC(=S)NCc2cccnc2)cc1 | 13.3 | -4.4% | 28.1% | 2.2% | -7.6% | 1µM*
Cc1cccc(C)c1NC(=S)N(CCN(C)C)C(C)c1cccnc1 (stereo not drawn) | 4.1 | -13.0% | 31.5% | -8.8% | -24.0% | -1.4%[59 µM]
CCc1cccc(NC(=O)CS(=O)Cc2nc(-c3ccc(C)cc3)oc2C)c1 (stereo not drawn) | 10.9 | -29.2% | 0.8% | -4.2% | -38.9% | 44.7µM*
COC(=O)c1c(Cl)c2n3ccccc3c(C)c(-c3ccccc3)c-2c1C(=O)OC | -8.6 | ? | ? | 23.8µM* | ? | 8.91µM*
COc1ccc(N2CCN(C(C)C(=O)N3CCc4ccccc43)CC2)cc1 (stereo not drawn) | 20.9 | ? | ? | -8.3% | ? | 39.8µM*
NC(=O)CSc1nnc(Cc2ccc3c(c2)OCO3)n1C1CCCCC1 | nt | ? | -15.9% | 26.7µM* | 10.9% | 8.3%
SMILES | PI5P4Ka inh | JMJD2A Tudor inh | HP1b binding inh | PLK1 PBD inh | BAZ2B inh | G9a inh
CC(=O)Nc1ccc(C2=NNC(=Nc3ccc(S(=O)(=O)N4CCOCC4)cc3)SC2)cc1 | ? | -28.6% | ? | ? | -22.3% | 2.82µM*
CC1=C(C)CS(=O)N(S(=O)(=O)c2ccccc2)C1 (stereo not drawn) | nt | -20.0% | 29.6% | 1.5µM* | 3.3% | 8.91µM*
COc1cc2c(cc1OC)CN(CC(=O)Nc1ccc(Cl)c(S(=O)(=O)N(C)C)c1)CC2 | nt | nt | nt | nt | -25.7% | 44.7µM*
Cc1cc(C)cc(NC(=O)CSc2nccn2C2CCCC2)c1 | nt | -28.7% | 15.7% | nt | ? | ?
CCCCCC(=O)NNC(=S)NC(=O)c1ccc([N+](=O)[O-])cc1 | -29.2 | ? | ? | 10.6µM* | -36.8% | 2.51µM*
Cc1ccc(OCCNC(=O)c2cccc(S(=O)(=O)N3CCN(C)CC3)c2)cc1 | 0.8 | -8.1% | 28.2% | -13.4% | 11.4% | -0.4%[12.7 µM]
COc1ccc(C(C)=O)cc1COC(=O)CCNS(=O)(=O)c1ccc(C(C)=O)cc1 | 1.6 | -8.2% | 15.2% | -21.3% | -19.4% | 5.9%
COc1ccc(-n2c(=O)c3c4c(sc3n3c(=S)[nH]nc23)COC(C(C)C)C4)cc1 (stereo not drawn) | -16.1 | ? | 6.0% | -14.5% | -5.2% | 8.91µM*
CC(=NO)c1cc(Br)c2cccc3c2c1CC3 | 33.3 | nt | nt | -13.2% | nt | nt
CN1C(=O)C2(c3ccccc31)N(C)CC(c1ccccc1)C21SC(=S)N(Cc2ccco2)C1=O (stereo not drawn) | nt | ? | -13.5% | -3.3% | 5.3% | nt
CC1(c2ccc(OC(F)F)cc2)NC(=O)N(CC(=O)Nc2ccccc2)C1=O (stereo not drawn) | 0.5 | 9.2% | 9.8% | 3.2% | -10.0% | 20.8%
Nc1ccc2nc(SCc3ccccc3F)sc2c1 | -27.8 | 25.1µM* | ? | 15µM* | ? | 22.4µM*
Fc1cccc(Cl)c1/C=N/Nc1ccccn1 | -8.8 | -7.5% | 27.7% | -24.3% | -12.4% | -11.0%
C/C(=N\Nc1cccc2cccnc12)c1ccccn1 | -1.4 | ? | ? | -6.8% | ? | 14.1µM*
COc1ccccc1CNCc1ccc2c(c1)OCO2 | 0.8 | nt | nt | -4.5% | nt | nt
O=C(Cc1cccs1)NNC(=S)NCc1ccc(Cl)cc1 | -12.6 | -11.3% | 40.7% | -10.8% | 0.5% | nt
CCc1nn(CC(=O)NCCCN2CCOCC2)c(=O)c2cc3sccc3n12 | 0.4 | 6.8% | 39.7% | 2.0% | -13.4% | 11.9%
COc1cccc2c(N/N=C/c3ccc(O)c(O)c3)cc(C)nc12 | -1.0 | ? | 56.6% | -4.2% | ? | 35.5µM*
